# According to the supplement of paper PMC10849652:
# About 8,800 targets were measured; listed, in parts, are those with a hit and a random draw of the rest. About 0.5% of all pairs of compound and target were hits. A number with no mark means an inactive call.
# Columns and labels:
# Assay in all cases: log2 fold change, soluble protein after heating vs DMSO (PISA); higher = thermal stabilisation; K562 lysate, 10 uM; active = over 0.2 and 3.5 SD of the protein, either way, in both replicates (recomputed)
# [1] = compound: CCCS(=O)(=O)Nc1ccc(F)c(C(=O)c2c[nH]c3ncc(-c4ccc(Cl)cc4)cc23)c1F [vemurafenib]
# Procedure, shortened: (§1)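 To prepare the extract, K562 pellets were dounce-homogenised in PBS pH 7.4 with 1 mM MgCl2, giving crude material at 1 mg/mL protein. This was treated with 10 μM compound for 30 min, then heated in aliquots for 3 min over 48°C-58°C before pooling and addition of NP-40 to 0.5% at 4°C. Centrifugation at 21,000xg for 90 min left soluble protein in the supernatant, which TMTpro 16plex LC-MS/MS quantified with equalised channel sums. Results are log-two fold changes in thermal stability compared with solvent controls, from duplicates.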
# [2] = compound: CCCS(=O)(=O)Nc1ccc(F)c(C(=O)c2c[nH]c3ncc(Cl)cc23)c1F
# Procedure, shortened: as §1
# [3] = compound: CCN(CCCOc1ccc2c(Nc3cc(CC(=O)Nc4cccc(F)c4)[nH]n3)ncnc2c1)CCOP(=O)(O)O [barasertib]
# Procedure, shortened: as §1
# [4] = compound: CC[C@@H]1C(=O)N(C)c2cnc(Nc3ccc(C(=O)NC4CCN(C)CC4)cc3OC)nc2N1C1CCCC1
# Procedure, shortened: as §1
# [5] = compound: CC[C@@H]1C(=O)N(C)c2cnc(Nc3ccc(C(=O)N[C@H]4CC[C@H](N5CCN(CC6CC6)CC5)CC4)cc3OC)nc2N1C(C)C [volasertib]
# Procedure, shortened: as §1
# [6] = compound: CCn1c(C(=O)N(C2CC2)C2CC2)cc2c3c(ncn3C)c(Nc3cc(C)n(C)n3)nc21
# Procedure, shortened: as §1
# [7] = compound: CCn1cc(-c2ccnc3[nH]c(-c4cccc(CN(C)C)c4)cc23)c(-c2ccc(NC(=O)N(C)C)cc2)n1
# Procedure, shortened: as §1
# [8] = compound: CN1CCC(CNc2ccc3ncc(-c4cccc(OC(F)(F)F)c4)n3n2)CC1
# Procedure, shortened: as §1
# [9] = compound: CN1CCN(CCOc2cc(OC3CCOCC3)c3c(Nc4c(Cl)ccc5c4OCO5)ncnc3c2)CC1 [saracatinib]
# Procedure, shortened: as §1
# [10] = compound: CN1CCN(c2nc(C3=C(c4c[nH]c5ccccc45)C(=O)NC3=O)c3ccccc3n2)CC1 [sotrastaurin]
# Procedure, shortened: as §1
# [11] = compound: CN1CC[C@H](c2c(O)cc(O)c3c(=O)cc(-c4ccccc4Cl)oc23)[C@H](O)C1 [alvocidib]
# Procedure, shortened: as §1
# [12] = compound: CN1CCc2c(c3ccccc3n2Cc2ccc(C(=O)NO)cc2)C1 [Tubastatin A]
# Procedure, shortened: as §1
# [13] = compound: CNC(=O)C1=CC=CC=C1NC2=NC(=NC=C2Cl)NC3=C(C=C(C=C3)N4CCOCC4)OC
# Procedure, shortened: as §1
# [14] = compound: CNC(=O)c1ccc(Nc2ncc(C(F)(F)F)c(NCc3nccnc3N(C)S(C)(=O)=O)n2)cc1 [defactinib]
# Procedure, shortened: as §1
# [15] = compound: CNc1nc(-c2ccc3c(N)n[nH]c3c2)cc(N2C[C@@H](C(=O)NC3CCCCC3)CC[C@H]2C)n1
# Procedure, shortened: as §1
# [16] = compound: COC(=O)N[C@@H](C)CNc1nccc(-c2cn(C(C)C)nc2-c2cc(Cl)cc(NS(C)(=O)=O)c2F)n1 [encorafenib]
# Procedure, shortened: as §1
# [17] = compound: COC(=O)[C@H](CCSC)NC(=O)C1=C(C=C(C=C1)NC[C@H](CS)N)C2=CC=CC=C2
# Procedure, shortened: as §1
# [18] = compound: COc1cc(Nc2ncc3c(n2)-c2ccc(Cl)cc2C(c2c(F)cccc2OC)=NC3)ccc1C(=O)O [alisertib]
# Procedure, shortened: as §1
# [19] = compound: COc1cc2nc(-c3cc(F)ccc3O)nc(N[C@@H]3CNC[C@H]3C(C)(C)O)c2cc1OC
# Procedure, shortened: as §1
# [20] = compound: COc1cc2ncnc(Nc3ccc(F)c(Cl)c3)c2cc1OCCCN1CCOCC1 [gefitinib]
# Procedure, shortened: as §1
# Chain of UniProt Q8NF37 (Q8NF37 whole entry, looked up): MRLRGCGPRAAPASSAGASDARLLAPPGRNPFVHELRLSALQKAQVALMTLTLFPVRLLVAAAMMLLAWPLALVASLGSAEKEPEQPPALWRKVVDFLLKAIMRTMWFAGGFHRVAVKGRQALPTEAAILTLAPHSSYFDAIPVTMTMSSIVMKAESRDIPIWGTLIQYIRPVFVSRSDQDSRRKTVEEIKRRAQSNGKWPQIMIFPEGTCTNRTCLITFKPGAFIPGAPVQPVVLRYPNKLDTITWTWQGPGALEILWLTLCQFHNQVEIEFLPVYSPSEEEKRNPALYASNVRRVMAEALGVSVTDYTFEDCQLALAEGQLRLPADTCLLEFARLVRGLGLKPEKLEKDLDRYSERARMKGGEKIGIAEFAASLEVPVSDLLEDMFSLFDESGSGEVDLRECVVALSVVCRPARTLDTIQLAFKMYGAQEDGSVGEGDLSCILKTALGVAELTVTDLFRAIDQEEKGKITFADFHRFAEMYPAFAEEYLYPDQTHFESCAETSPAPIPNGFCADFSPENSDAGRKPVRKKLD
# Chain of UniProt Q16539 (Q16539 whole entry, looked up): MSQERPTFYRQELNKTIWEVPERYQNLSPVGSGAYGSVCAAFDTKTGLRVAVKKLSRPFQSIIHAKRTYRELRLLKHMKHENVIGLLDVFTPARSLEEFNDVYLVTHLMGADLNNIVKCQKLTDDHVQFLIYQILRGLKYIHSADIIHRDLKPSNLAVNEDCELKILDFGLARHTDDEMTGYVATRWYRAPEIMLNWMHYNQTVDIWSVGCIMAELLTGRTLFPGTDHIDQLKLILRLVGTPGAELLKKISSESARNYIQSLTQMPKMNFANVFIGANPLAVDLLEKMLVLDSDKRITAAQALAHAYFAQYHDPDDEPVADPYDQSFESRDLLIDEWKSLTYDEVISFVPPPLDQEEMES
# Chain of UniProt Q92615 (Q92615 whole entry, looked up): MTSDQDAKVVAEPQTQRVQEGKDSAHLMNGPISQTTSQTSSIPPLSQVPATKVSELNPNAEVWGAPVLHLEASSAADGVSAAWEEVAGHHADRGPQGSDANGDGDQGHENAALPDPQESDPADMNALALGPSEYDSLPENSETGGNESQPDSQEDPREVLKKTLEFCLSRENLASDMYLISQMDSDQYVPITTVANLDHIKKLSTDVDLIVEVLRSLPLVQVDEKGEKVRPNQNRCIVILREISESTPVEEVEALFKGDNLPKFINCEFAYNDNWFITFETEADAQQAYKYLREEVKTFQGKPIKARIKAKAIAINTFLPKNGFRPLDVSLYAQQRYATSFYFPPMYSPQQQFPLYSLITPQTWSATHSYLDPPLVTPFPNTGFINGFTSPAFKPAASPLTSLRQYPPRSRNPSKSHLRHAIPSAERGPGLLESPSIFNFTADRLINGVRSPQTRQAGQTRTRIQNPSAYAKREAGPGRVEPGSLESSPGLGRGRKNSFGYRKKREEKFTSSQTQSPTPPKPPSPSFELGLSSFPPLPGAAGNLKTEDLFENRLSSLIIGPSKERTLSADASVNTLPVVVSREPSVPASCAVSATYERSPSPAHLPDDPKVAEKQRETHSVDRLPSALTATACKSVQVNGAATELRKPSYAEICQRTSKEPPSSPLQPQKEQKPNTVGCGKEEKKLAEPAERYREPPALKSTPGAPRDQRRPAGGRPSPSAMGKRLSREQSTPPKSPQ
# Chain of UniProt Q8IYU8 (Q8IYU8 whole entry, looked up): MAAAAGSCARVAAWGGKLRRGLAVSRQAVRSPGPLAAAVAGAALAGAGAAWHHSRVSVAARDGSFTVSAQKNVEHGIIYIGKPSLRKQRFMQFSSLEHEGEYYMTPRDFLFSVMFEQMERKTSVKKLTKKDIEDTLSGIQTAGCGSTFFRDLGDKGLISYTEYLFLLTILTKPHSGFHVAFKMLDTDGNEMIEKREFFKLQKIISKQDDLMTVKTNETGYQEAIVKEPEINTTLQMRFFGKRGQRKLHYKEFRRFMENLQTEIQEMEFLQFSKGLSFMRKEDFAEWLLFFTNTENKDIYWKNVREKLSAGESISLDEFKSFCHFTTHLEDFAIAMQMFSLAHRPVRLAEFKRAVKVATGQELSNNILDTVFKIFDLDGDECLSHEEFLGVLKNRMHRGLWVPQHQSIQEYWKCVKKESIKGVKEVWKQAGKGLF
# Chain of UniProt O95297 (O95297 whole entry, looked up): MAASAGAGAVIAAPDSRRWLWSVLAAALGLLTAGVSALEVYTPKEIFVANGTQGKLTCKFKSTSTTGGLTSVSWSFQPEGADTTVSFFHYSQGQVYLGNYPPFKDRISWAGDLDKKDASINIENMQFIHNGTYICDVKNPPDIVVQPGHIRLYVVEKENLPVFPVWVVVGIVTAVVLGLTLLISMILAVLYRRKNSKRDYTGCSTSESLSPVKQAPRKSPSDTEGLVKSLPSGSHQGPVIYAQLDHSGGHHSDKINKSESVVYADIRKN
# Chain of UniProt Q15058 (Q15058 whole entry, looked up): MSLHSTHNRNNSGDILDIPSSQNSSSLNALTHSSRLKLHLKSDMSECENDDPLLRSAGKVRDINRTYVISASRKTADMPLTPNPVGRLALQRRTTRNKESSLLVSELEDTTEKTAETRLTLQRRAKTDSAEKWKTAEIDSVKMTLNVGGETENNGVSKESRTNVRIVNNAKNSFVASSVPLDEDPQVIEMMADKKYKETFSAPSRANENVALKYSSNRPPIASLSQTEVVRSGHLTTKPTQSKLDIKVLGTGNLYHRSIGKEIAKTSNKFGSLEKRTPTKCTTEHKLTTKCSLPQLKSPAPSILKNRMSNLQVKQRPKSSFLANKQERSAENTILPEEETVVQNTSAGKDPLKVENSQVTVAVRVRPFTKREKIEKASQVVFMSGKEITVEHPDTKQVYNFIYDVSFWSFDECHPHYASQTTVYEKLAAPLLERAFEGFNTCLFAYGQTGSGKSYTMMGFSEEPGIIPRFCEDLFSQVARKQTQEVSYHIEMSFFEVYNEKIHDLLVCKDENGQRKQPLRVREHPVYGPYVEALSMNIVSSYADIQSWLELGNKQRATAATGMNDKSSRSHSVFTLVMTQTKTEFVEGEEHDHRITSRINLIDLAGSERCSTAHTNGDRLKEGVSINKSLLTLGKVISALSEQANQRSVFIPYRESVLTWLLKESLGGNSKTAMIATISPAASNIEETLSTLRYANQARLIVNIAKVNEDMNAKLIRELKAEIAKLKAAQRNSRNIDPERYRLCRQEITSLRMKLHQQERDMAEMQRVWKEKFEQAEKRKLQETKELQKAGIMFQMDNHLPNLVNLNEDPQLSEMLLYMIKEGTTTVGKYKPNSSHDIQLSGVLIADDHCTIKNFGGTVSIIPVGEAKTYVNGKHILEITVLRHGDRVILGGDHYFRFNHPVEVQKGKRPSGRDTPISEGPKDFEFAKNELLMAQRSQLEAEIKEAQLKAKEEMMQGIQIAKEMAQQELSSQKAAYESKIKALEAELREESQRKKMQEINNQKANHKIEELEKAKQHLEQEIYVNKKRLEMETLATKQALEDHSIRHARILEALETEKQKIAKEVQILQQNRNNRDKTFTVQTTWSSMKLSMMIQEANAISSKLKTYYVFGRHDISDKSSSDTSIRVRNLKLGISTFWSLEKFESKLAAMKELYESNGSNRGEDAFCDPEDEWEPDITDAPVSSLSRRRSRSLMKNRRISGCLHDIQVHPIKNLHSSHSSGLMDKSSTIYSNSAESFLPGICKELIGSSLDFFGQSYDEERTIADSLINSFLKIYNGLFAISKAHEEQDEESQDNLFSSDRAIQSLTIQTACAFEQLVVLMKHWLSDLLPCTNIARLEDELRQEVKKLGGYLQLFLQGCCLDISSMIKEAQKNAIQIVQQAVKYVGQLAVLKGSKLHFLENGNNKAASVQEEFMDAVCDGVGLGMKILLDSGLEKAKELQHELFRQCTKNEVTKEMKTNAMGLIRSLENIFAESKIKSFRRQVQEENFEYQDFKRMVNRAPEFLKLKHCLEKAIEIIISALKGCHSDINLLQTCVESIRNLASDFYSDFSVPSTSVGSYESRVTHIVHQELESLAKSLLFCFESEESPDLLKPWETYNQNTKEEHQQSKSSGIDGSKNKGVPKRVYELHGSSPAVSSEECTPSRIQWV
Target,log2 fold change [1],log2 fold change [2],log2 fold change [3],log2 fold change [4],log2 fold change [5],log2 fold change [6],log2 fold change [7],log2 fold change [8],log2 fold change [9],log2 fold change [10],log2 fold change [11],log2 fold change [12],log2 fold change [13],log2 fold change [14],log2 fold change [15],log2 fold change [16],log2 fold change [17],log2 fold change [18],log2 fold change [19],log2 fold change [20]
LPCAT1 (UniProt Q8NF37),-0.009,0.07,0.012,0.037,0.097,-0.072,-0.39 (active),0.099,0.079,0.032,-0.117,0.117,0.067,0.045,0.097,0.037,-0.063,0.07,-0.01,-0.009
MRPL10 isoform 2 (UniProt Q7Z7H8),0.027,0.033,0.132,0.03,-0.037,-0.063,0.075,-0.032,-0.005,0.068,0.024,-0.013,-0.035,0.023,0.074,0.031,0.183,0.028,-0.025,-0.019
KIF14 (UniProt Q15058),0.027,0.021,0.143,0.052,-0.071,-0.005,-0.046,0.05,0.016,0.01,-0.031,-0.217,0.032,0.043,0.011,0.038,0.045,-0.028,0.013,0.001
MAPK14 (UniProt Q16539),0.175,0.081,0.021,-0.192,-0.056,-0.052,-0.035,0.093,0.226,-0.058,0.007,-0.203,0.38,-0.053,-0.043,0.488,0.314,-0.144,0.011,0.295
LARP4B (UniProt Q92615),-0.014,0.011,-0.033,-0.029,-0.042,0.08,-0.116,0.038,0.011,-0.019,0.001,-0.118,0.005,0.023,-0.027,0.024,0.015,0.025,-0.013,-0.006
MPZL1 (UniProt O95297),0.037,0.001,0.024,0.057,0.035,0.027,0.262 (active),-0.052,0.045,-0.022,-0.01,0.048,-0.014,0.01,0.028,0.045,-0.082,0.007,0.012,0.016
LRPPRC (UniProt P42704),0.032,0.024,0.101,-0.141,-0.072,0.076,0.033,-0.087,0.045,0.005,0.076,-0.091,0.011,0.037,-0.041,0.005,0.079,0.029,-0.006,-0.005
MICU2 (UniProt Q8IYU8),-0.061,0.043,0.109,-0.023,0,-0.036,0.013,-0.101,0.021,0.126,0.03,-0.039,0.01,0.003,0.009,0.015,-0.091,0.039,-0.128,-0.054
